Source: PubChem BioAssay AID652142 (Molecular Libraries Program, Specialized Chemistry Center, …, 2013)
In all, about 2,400 compounds went through this assay and fewer than 10 were called active. How the calls were made is not given here. Not all results are given here.

target: Rac GTPase-activating protein 1 (Homo sapiens) (UniProt Q9H0H5); test: inhibition of MgcRacGAP-stimulated Rac1 GTP hydrolysis – biochemical, inorganic phosphate detection, orthogonal assay, confirmation (AID 652142); conditions: MgcRacGAP/Rac1F28L GTP hydrolysis, Biomol green phosphate; active compounds read high
Sequence (Q9H0H5 whole entry, looked up): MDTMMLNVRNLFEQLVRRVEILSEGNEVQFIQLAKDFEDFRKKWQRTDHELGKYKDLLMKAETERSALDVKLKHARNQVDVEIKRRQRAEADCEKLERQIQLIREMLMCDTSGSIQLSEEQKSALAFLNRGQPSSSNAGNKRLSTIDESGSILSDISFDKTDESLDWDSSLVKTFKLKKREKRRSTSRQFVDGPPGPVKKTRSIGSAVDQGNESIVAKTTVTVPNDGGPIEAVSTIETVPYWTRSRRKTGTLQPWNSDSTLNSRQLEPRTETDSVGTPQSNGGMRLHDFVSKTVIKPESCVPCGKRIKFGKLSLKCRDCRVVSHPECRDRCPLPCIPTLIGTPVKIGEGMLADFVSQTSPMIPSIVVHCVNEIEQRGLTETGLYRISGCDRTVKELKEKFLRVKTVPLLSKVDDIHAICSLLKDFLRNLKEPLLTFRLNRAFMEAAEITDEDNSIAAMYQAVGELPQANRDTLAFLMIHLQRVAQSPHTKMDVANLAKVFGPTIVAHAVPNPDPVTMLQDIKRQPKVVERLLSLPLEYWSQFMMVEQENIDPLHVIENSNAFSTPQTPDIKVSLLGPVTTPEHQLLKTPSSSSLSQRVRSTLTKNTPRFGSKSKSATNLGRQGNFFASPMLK

inhibition, inactive:
Cc1nn2cc(-c3ccc(N)cc3)nc2s1 22.3%, Oc1ccc(/C=N/Nc2ccnc3cc(Cl)ccc23)cc1O 4.55%, Oc1ccc(/C=N\Nc2cc(N3CCOCC3)nc(N3CCOCC3)n2)c(O)c1 21.8%, Nc1ccc(N2CCCC2)c(S(=O)(=O)Nc2cccc(C(F)(F)F)c2)c1 29.9%, Cc1ccc(-c2cc(C(=O)N3CCN(c4ccc(O)cc4)CC3)c3ccccc3n2)cc1 23.8%, O=C(/C=C/Nc1ccc(Nc2ccccc2)cc1)c1cccs1 19.5%, C/C(=N\NC(=O)c1cccc(N/N=C(\C)c2cc(O)ccc2O)c1)c1cc(O)ccc1O 28.1%, Cc1ccc(CN2CCN(Cc3ccccc3C(F)(F)F)CC2)cc1 17.2%, CCOC(=O)C1=C(COC(=O)/C=C/c2ccc(O)c(OC)c2)NC(=O)NC1C (configuration not stated) 11.2%, COc1cc(/C=C/C(=O)OCC(=O)N2CC3(C)CC2CC(C)(C)C3)ccc1O (configuration not stated) 33.5%, COc1ccc(S(=O)(=O)/N=C2\C=C(Nc3ccc(O)cc3)C(=O)c3ccccc32)cc1 13.5%, CCn1c(=S)[nH]c2sc3c(c2c1=O)CCCC3 10.8%, CCc1ccc(O)c(N=Cc2cccc(C)c2O)c1 23.4%, N=C(N)c1ccc(N=Nc2c(O)ccc3c2[nH]c2ccccc23)cc1 62.4%, CCc1ccc(O)c(N=Cc2ccccc2O)c1 33.5%, CN(C)c1ccc(C=c2c3cc(O)ccc3n3c2cc(-c2ccccc2)[n+]3C)cc1 83.7%, Oc1ccc(/C=N/Nc2cc(N3CCOCC3)nc(N3CCOCC3)n2)cc1 25.9%, Oc1ccc(/C=N/Nc2ccc(C(F)(F)F)cn2)c(O)c1 19.4%, O=S(=O)(O)c1cc(O)c(N=Nc2ccc(O)cc2O)c2ccccc12 24.4%, Oc1ccc(-c2[nH]ncc2-c2ccc(Cl)cc2)c(O)c1 26.7%, CN(C)c1ccc2c(c1)C(=NO)c1ccccc1-2 19.4%, O=C(NCc1ccco1)c1sc(=S)n2c1[nH]c(=O)c1ccccc12 31.8%, CCN(CC)c1ccc(Nc2nc(Cl)ncc2Br)cc1 33.2%, CCOc1cc(/C=N/NC(=O)CN2CCCCC2)ccc1O 30.3%, CN(c1ccc(O)cc1)c1nc(-c2ccccc2)cs1 23.3%, COc1cc(/C=N/Nc2nc3ccccc3[nH]2)ccc1O 12.2%, CCN(c1ccccc1)S(=O)(=O)c1ccc(N2CCN(c3ccc(O)cc3)CC2)nc1 27.7%, CCOc1cc(/C=N/NC(=O)CCCC(=O)NC2CCCCC2)ccc1O 20.5%, Cc1cc(-c2ccccc2)nc(N/N=C/c2ccc(O)cc2O)n1 20.5%, Cc1c(C(=O)N/N=C/c2ccc(O)c(Br)c2)sc(N)c1C#N 31.3%, Nc1ccc2nc(C3CCCCC3)[nH]c2c1 28.4%, COc1cc(/C=N/NC(=S)NC2CC3CCC2C3)ccc1O (configuration not stated) -0.0456%, COc1cc2c(cc1NC(=O)C(Cl)Cl)-c1ccc(NC(=O)C(Cl)Cl)cc1C2 13.1%, CSc1nc(/C=C2\C=Nc3ccccc32)c(O)n1C 7.92%, Cn1c(-c2ccc(Cl)cc2)cnc1NCc1cc2c(cc1[N+](=O)[O-])OCO2 22.1%, C=CCn1c(SCC(=O)c2ccc(O)c(O)c2)nnc1-c1cccc(Cl)c1 29.9%, CN(Cc1ccccc1)Cc1c(O)ccc2ccccc12 23.9%, COc1cc(/C=N/NC(=O)CN(Cc2ccccc2)S(=O)(=O)c2ccc3c(c2)OCCO3)ccc1O -2.68%, COc1cccc(CNc2ccc3[nH]c(=O)[nH]c3c2)c1OCc1ccccc1Cl -0.282%, Cc1ccccc1C(OCC(O)CN1CCN(CCO)CC1)c1ccccc1 (configuration not stated) 29.2%, CCN1CCN(CCOc2ccc(Br)cc2C)CC1 23.2%, COc1cc(/C=N/NC(=O)NC23CC4CC(CC(C4)C2)C3)ccc1O 35.9%, O=c1c2ccccc2sn1-c1ccc(Cl)cc1 75%, CC[n+]1ccc(/C=C/c2ccc(N(C)C)cc2)c2ccccc21 31.5%, COc1cc(/C=N/NC(=O)c2nnn(-c3nonc3N)c2C(C)C)ccc1O 15.1%, CN1CCN(/N=C/c2nc(-c3ccccc3)n3ccccc23)CC1 30.1%, CC(=O)N1CCN(c2ccc(Nc3ncnc4c3oc3ccccc34)cc2)CC1 8.13%, CCOc1cc(/C=N/NC(=O)c2ccccc2-n2cccc2)ccc1O 30.4%, CN(C)c1ccc(N=C/C=C2\N(C)c3ccccc3C2(C)C)cc1 22.7%, COc1cc(/C=N/NC(=O)c2ccc(-n3cccc3)cc2)ccc1O 12.4%, COc1cc(/C=N/NC(=O)C2(O)c3ccccc3-c3ccccc32)ccc1O 25.6%, COc1ccc(Oc2cn[nH]c2-c2ccc(O)cc2O)cc1 17.2%, Cc1cc(-c2ccccc2)nc(N/N=C/c2ccc(N(C)C)cc2)n1 23.8%, COc1cc(-c2nc3ccc(C)cn3c2Nc2ccc3c(c2)OCCO3)ccc1O 21.3%, CCOC(=O)c1cc(NCc2cccs2)ccc1N1CCOCC1 30.4%, O=C(N/N=C/c1ccc(O)cc1)Nc1cccc2nsnc12 33.1%, CC(=O)Nc1ccc(Oc2nc(-c3ccccn3)nc3ccccc23)cc1 26%, CCCS(=O)(=O)N1CCN(CC2CC3C=CC2C3)CC1 (configuration not stated) 10.6%, O=c1c2ccccc2sn1-c1ccc(Cl)cc1Cl 79.5%, O=[N+]([O-])c1cccc(/C=N/n2c(-c3cccnc3)n[nH]c2=S)c1 32.9%, C=CCn1c(N/N=C/c2ccc(O)cc2)nc2ccccc2c1=O 18.4%, COc1cc(CCNC2=CC(=O)c3ncccc3C2=O)ccc1O 23.7%
